Holding throughout (assay type): functional
Assay [1] has as its target Solute carrier family 2, facilitated glucose transporter member 1 (Homo sapiens) (UniProt P11166). In words: ST_JUDE_LEISH: Cytotoxicity at 2uM final concentration against transgenic Leishmania Mexicana promastigotes LmGLUT1 that are glucose transport deficient and complemented with the human glucose transporter GLUT1. Activity is measured by DNA content using SYBR green in vitro.

The target in assay [2] is Hexose transporter 1 (Plasmodium falciparum) (UniProt O97467). Nature of the assay: ST_JUDE_LEISH: Cytotoxicity at 2uM final concentration against transgenic Leishmania Mexicana promastigotes LmPfHT that are glucose transport deficient and complemented with the Plasmodium falciparum hexose transporter. Activity is measured by DNA content using SYBR green in vitro.
Assay [3] addresses Glucose transporter (Leishmania mexicana) (UniProt O61059). In words: ST_JUDE_LEISH: Cytotoxicity at 2uM final concentration against transgenic Leishmania Mexicana promastigotes LmGT2 that are glucose transport deficient and complemented with the L. Mexicana glucose transporter 2. Activity is measured by DNA content using SYBR green in vitro.

A word on the inhibition: it is the relative decrease from the control value, in per cent.

Sequence of Solute carrier family 2, facilitated glucose transporter member 1 (Homo sapiens) (P11166 whole entry): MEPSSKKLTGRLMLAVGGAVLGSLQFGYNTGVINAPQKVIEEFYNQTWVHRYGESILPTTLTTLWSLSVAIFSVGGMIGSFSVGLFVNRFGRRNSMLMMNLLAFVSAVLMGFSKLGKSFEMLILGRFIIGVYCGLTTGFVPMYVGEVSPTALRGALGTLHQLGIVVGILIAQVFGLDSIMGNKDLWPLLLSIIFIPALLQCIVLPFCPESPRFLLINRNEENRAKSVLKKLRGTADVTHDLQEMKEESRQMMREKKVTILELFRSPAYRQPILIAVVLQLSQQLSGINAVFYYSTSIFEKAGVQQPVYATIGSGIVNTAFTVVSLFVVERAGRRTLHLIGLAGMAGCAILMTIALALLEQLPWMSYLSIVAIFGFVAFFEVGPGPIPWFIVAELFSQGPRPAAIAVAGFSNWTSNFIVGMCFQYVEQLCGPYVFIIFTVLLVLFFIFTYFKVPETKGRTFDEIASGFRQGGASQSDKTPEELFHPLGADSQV

On to `Cc1cc(CNCCCCCCCNCc2ccc(-c3ccccc3)cc2)ccc1O`, for which the results for the inhibition in assay [1], in assay [2] and in assay [3] were 0.67%, 1.76% and 1.05%, respectively.
The like results for `O=C(N[C@H]1CCN(Cc2ccc(OCCCN3CCCCC3)cc2)C1)c1ccc(Oc2ccccc2)cc1` were, in that order, 72.1%, 19.9% and 13.7%.
The like results for `CCCC(C)Nc1nc(C)cc(N[C@@H](Cc2ccccc2)C(=O)NCCc2ccccc2)n1` (stereo partly drawn) were, in that order, 2.61%, 3.38% and -0.17%.
For the compound `CCN1CCN(CCCNc2c3ccc(Cl)cc3nc3ccc(OC)cc23)CC1`, the figures for the inhibition in assay [1], in assay [2] and in assay [3] were 9.58%, 9.46% and 8.38%, respectively.
In the same order, the values of `CC(C)C[C@H](NC(=O)c1cc2ccccc2s1)C(=O)N[C@H]1CCN(Cc2ccc(I)c(OCCN3CCCC3)c2)C1` are -0.35%, -1.55% and -0.29%.
As for `CS(=O)(=O)N1CC2(CCN(CCC(NC(=O)NCc3ccc(Cl)c(Cl)c3)c3ccc(Cl)c(Cl)c3)CC2)c2ccccc21` (stereo not drawn), the inhibition in assay [1] is 0.66%; in assay [2], -2.55%; in assay [3] it was -1.75%.
The like results for `CN1CCC(c2c[nH]c3ccc(NC(=O)Nc4ccc(-c5ccncc5)c(Cl)c4Cl)cc23)CC1` were, in that order, -2.47%, 0.63% and 4.75%.
In the same order, the values of `CCCOC(=O)C1=C(C)NC2=C(C(=O)CC(c3ccc(OC)c(OC)c3)C2)C1c1cccc(O)c1` (stereo not drawn) are 8.78%, 9.73% and 8.46%.
The like results for `CN(C)c1ccc(-c2csc(C(=O)NC3CCN(Cc4ccc(C(C)(C)C)cc4)C3)c2)cc1` (stereo not drawn) were, in that order, 5.6%, 5.58% and 5.56%.
With `O=C(Nc1ccc(Cl)c(Cl)c1)N1CCc2cc3nccc(N4CCN5CCC[C@H]5C4)c3cc21`, the inhibition is 3.24% in assay [1], 4.53% in assay [2] and 4.1% in assay [3].
In the same order, the values of `CCCn1c(Sc2ccc(C#N)c([N+](=O)[O-])c2)nnc1-c1cc(OC)cc(OC)c1` are 0.5%, 4.36% and 1.24%.
